The source made the active and inactive calls. No rule for the calls is given here.
test: inhibition of 3D7 malaria parasite growth – strain 3D7 (AID 2306);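 also: 0% = DMSO wells and 100% = chloroquine plus artemisinin control wells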; conditions: P. falciparum 3D7 erythrocytic growth, LDH absorbance, 72 h; at 2 µM; stronger effect = higher value

Row | SMILES | growth inhibition
1 | CSc1ccc(CN2CCC(NC(=O)c3ccc(-c4ccc(N(C)C)cc4)s3)CC2)cc1 | 86% (active)
2 | Cc1cc(NC(=O)Nc2cccc(N(C)C)c2)c2ccccc2n1 | 97% (active)
3 | CN(CCN1CCCC1)c1nc2ccc(-n3cnc4cc(-c5ccc(Cl)cc5)sc4c3=O)cc2[nH]1 | 93% (active)
4 | CC(C)n1c(C2CCN(CC3CCN(C(=O)/C=C/c4ccc(Cl)c(Cl)c4)CC3)CC2)nc2ccccc21 | 94% (active)
5 | Cc1ccc(NC(=O)Nc2ccc(Cl)c(C(F)(F)F)c2)cc1-c1ccc(C(=O)Nc2ccncc2)cc1 | 99% (active)
6 | O=S(=O)(c1cccc(C(F)(F)F)c1)N1CCC(CO)(Cc2cccc(C(F)(F)F)c2)CC1 | 100% (active)
7 | CCOc1ccc(CCC(=O)O)cc1OCC | 94% (active)
8 | COc1ccc2nccc([C@@H](O)CN3CCC(NCc4nc5c(C#N)cccc5[nH]4)CC3)c2c1 | 96% (active)
9 | COc1ccc(C(O)CNC(C)CCc2ccccc2)cc1C(F)(F)F (configuration not stated) | 99% (active)
10 | COc1cccc2cc(C(=O)N[C@@H](CC(C)C)C(=O)N[C@H](/C=N/NC(=O)c3ccccc3)Cc3cnc[nH]3)oc12 | 99% (active)
11 | O=C(NCc1cccc2ccccc12)C1CCCN(C(=O)c2ccc(O)c(-c3ccc(Cl)c(Cl)c3)c2)C1 (configuration not stated) | 92% (active)
12 | Cc1ccccc1C1CCN(C2CCC(NC(=O)c3cncc(-c4ccccc4)c3)CC2)CC1 (configuration not stated) | 101% (active)
13 | O=S(=O)(NC1CCN(c2ccnc3cc(Cl)ccc23)C1)c1ccc(C(F)(F)F)cc1 (configuration not stated) | 100% (active)
14 | O=C(Nc1ccc(OC2CCN(Cc3ccsc3)C2)c(Cl)c1)c1ccsc1 (configuration not stated) | 85% (active)
15 | O=C(CCc1cnc[nH]1)Nc1cccc(-c2ccc(-c3nc4ccccc4[nH]3)s2)c1 | 92% (active)
16 | Cc1cccc2c3c([nH]c12)C1(CCN(CCc2ccccc2)CC1)NC(C(=O)NCc1ccccc1)C3 (configuration not stated) | 86% (active)
17 | Cc1cc(CNC(=O)c2ccc(-c3ccc(-c4nc5ccc(C(F)(F)F)cc5[nH]4)s3)cc2)on1 | 93% (active)
18 | Oc1ccc(CCNc2nc(NCCOc3cccc4ccccc34)nc(N3CCNCC3)n2)cc1 | 96% (active)
19 | Nc1c(Cl)cc(C(O)CNCCCCCCOCCc2ccc(CO)s2)cc1Cl (configuration not stated) | 86% (active)
20 | N#Cc1ccc(NC(=O)c2ccc(C(=O)NCCCCN3CCC(c4ccc5c(c4OCCOC4CCCCO4)CCCC5)CC3)cc2)cc1 (configuration not stated) | 99% (active)
21 | CCCc1cc(Cc2cnc(N)nc2N)cc(CCC)c1O | 96% (active)
22 | CCn1c(C)cc(C=C2SC(=Nc3ccccc3)NC2=O)c1C | 90% (active)
23 | COc1cccc(CNC(=O)[C@H]2CNCCN2C(=O)CCCc2ccccc2)c1 | 91% (active)
24 | Clc1ccc(CNc2nc(NCCc3cnc[nH]3)nc(N3CCCC4CCCCC43)n2)cc1 (configuration not stated) | 101% (active)
25 | CS(=O)(=O)c1ccc(CNCc2cccc(-c3ccc(-c4nc5ccc(C(F)(F)F)cc5[nH]4)cc3)c2)cc1 | 101% (active)
26 | O=C(NCc1cccc(C(F)(F)F)c1)C(c1cc2ccccc2o1)N1CCN(C(c2ccccc2)c2ccccc2)CC1 (configuration not stated) | 91% (active)
27 | CCOc1ccccc1C(=O)N1CCc2cc3nccc(N4CCN5CCC[C@H]5C4)c3cc21 | 100% (active)
